Results filed as inconclusive are left out. Calls of active or inactive are those of the source. Unless noted, calls come from the whole dose curve; as a rule, active = well fitted curve in the direction sought with a large enough effect; inconclusive = small, poorly fitted or top-dose-only effect, or another doubt; inactive = no such curve, though single readings can be large; an effect the other way counts as inactive or inconclusive.
Columns and labels:
[1] = molecular target: Ferritin light chain (Equus caballus) (UniProt P02791); assay: qHTS Validation Assay for Identification of Novel General Anesthetics (AID 2323); note: series mostly up to about 77 µM
Ferritin light chain (Equus caballus), sequence (P02791 2-175 limits assumed): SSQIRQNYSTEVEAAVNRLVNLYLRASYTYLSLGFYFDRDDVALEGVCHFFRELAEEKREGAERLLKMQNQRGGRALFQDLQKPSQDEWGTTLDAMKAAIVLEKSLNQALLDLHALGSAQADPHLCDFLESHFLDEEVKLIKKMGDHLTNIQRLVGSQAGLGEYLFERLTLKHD
Procedure, shortened: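 Competitive displacement of the profluorescent anesthetic 1-AMA (50% saturated, PBS) from 10 uM apoferritin, 10 min, room temperature. Activity is normalized 380/535 nm fluorescence; concentration-response fitted with a four-parameter Hill equation.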

[2] = High Content Imaging Cell-Based qHTS for Inhibitors of the mTORC1 Signaling Pathway in MEF (Tsc2-/-, p53-/-) Cells (AID 2666);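 note: percent of cells scored positive for phospho-rpS6 Ser235/236 immunostaining by imaging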
Procedure, shortened: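 Phospho-rpS6 (Ser235/236) immunofluorescence, normalized and scored as % positive cells using rapamycin and DMSO controls, was read in empty-vector Tsc2-/-, p53-/- MEFs after 24 h compound exposure at 37 C; propidium iodide counted cells.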

[3] = High Content Imaging Cell-Based qHTS for Inhibitors of the mTORC1 Signaling Pathway in MEF Cells (AID 2667);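 note: Tsc2-/- p53-/- MEFs stably re-expressing wild-type Tsc2 exposed 24 h; series mostly up to about 38 µM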
Procedure, shortened: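 WT MEFs (Tsc2-/-, p53-/- re-expressing Tsc2), in DMEM + 10% FBS, were treated with compound for 24 h at 37 C. Cells were then fixed and stained for phospho-rpS6 Ser235/236 with propidium iodide as cell count. Values are % positive cells, with thresholds set against rapamycin-treated cells.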

[4] = Cytometry Cell-Based qHTS for Inhibitors of the mTORC1 Signaling Pathway in MEF cells (AID 2668); note: potency is the fitted concentration of half-maximal effect
Procedure, shortened: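 Phospho-rpS6 (Ser235/236) immunofluorescence over PI signal, scored as % positive cells using thresholds from 7.5 nM rapamycin and DMSO wells, after 24 h compound exposure of WT-Tsc2-rescued Tsc2-/-, p53-/- MEFs. PI cell count recorded for viability.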

[5] = Validation screen for small molecules that induce DNA re-replication in MCF 10A normal breast cells (AID 463097); note: nearly all actives have a fitted effect of over 60% in size
Procedure, shortened: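 Read-out is Hoechst total nuclear intensity by fluorescence scanning imager, flagging increased high-DNA-content nuclei. Compounds were incubated with MCF 10A cells for 48 hr (37 C, 5% CO2) before 40 min staining.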

[6] = molecular target: DNA polymerase III PolC-type (Bacillus subtilis (strain 168)) (UniProt P13267); assay: qHTS Validation Assay for the Inhibitors of DNA Replication in Gram-Positive Bacteria (AID 485295);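 note: reconstituted holoenzyme with PolC plus beta clamp SSB and primase; PicoGreen fluorescence of double-stranded DNA made on primed circular M13 template; series mostly up to about 57 µM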
Procedure, shortened: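 Double-stranded DNA product detected by PicoGreen fluorescence after EDTA quench. Compound incubated with B. subtilis holoenzyme (PolC, beta subunit, SSB, primase) before substrate addition; primed replication of M13Gori with dNTPs and NTPs at room temperature; DMSO defines 0% inhibition.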

[7] = molecular target: Tumor susceptibility gene 101 protein (Homo sapiens) (UniProt Q99816); assay: qHTS Validation Assay for Iinhibitors of HIV-1 Budding by Blocking the Interaction of PTAP/TSG101 (AID 485342; calls by dose curve)
Tumor susceptibility gene 101 protein (Homo sapiens), sequence (Q99816 whole entry, looked up, the tested form may be a part): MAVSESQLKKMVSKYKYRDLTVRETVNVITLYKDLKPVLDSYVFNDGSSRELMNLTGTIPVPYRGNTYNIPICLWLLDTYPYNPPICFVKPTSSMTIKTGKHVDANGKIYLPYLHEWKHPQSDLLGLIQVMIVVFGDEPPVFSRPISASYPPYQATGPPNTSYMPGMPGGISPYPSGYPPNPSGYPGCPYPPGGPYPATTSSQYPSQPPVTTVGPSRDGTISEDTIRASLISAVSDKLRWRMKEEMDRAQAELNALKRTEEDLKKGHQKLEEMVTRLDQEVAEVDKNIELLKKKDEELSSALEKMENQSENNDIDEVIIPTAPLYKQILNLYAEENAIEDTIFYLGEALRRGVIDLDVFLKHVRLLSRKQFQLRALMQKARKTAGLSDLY
Procedure, shortened: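 Fluorescence polarization of 50 nM FITC-PTAP peptide bound to 10 uM Tsg101 binding domain was read after 20 min room-temperature incubation with compounds, in 10 mM HEPES pH 7.5, 0.15 M NaCl, 0.01% Tween 20.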

[8] = qHTS Validation Assay to Find Inhibitors of Chronic Active B-Cell Receptor Signaling (AID 485345; active = well fitted curve in the direction sought with a large enough effect in the main read-out, with a control signal flat, not every such curve was filed as active)
Procedure, shortened: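 TMD8 ABC-DLBCL cells stably carrying doxycycline-inducible IkappaBalpha–green luciferase fusion plus unfused red luciferase; compounds 46 uM to 3 nM, 4 h at 37C with doxycycline. Corrected green/red luminescence ratio normalized to 10 uM MG-132 and basal cell wells; curves fitted.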

[9] = molecular target: Beta-2 adrenergic receptor (Homo sapiens) (UniProt P07550); assay: qHTS validation assay of beta-arrestin-biased ligands of beta2-adrenergic receptor (AID 485366)
Beta-2 adrenergic receptor (Homo sapiens), sequence (P07550 whole entry, looked up): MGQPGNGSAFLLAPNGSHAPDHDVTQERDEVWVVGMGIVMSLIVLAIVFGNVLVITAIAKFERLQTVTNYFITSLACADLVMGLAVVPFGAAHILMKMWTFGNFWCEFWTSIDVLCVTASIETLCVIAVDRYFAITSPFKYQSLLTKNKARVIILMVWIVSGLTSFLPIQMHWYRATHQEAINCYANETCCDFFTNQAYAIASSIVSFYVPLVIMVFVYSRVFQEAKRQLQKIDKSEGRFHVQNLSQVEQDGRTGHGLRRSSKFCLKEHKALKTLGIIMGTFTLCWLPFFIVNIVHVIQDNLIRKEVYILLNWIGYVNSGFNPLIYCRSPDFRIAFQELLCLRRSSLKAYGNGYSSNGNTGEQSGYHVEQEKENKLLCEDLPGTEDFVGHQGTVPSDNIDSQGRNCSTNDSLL
Procedure, shortened: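 Arrestin-recruitment (Tango) reporter: ligand-bound beta2-AR recruits beta-arrestin, releasing tTA, which upregulates luciferase. Titrations of up to 46 microM incubated 18 hr at 37 degrees C before luminescent readout.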

[10] = molecular target: ATP-dependent 6-phosphofructokinase (Trypanosoma brucei brucei) (UniProt O15648); assay: qHTS Validation Assay to Find Inhibitors of T. brucei phosphofructokinase (AID 485368); conditions: outcome: dose series up to 57.5 µM
ATP-dependent 6-phosphofructokinase (Trypanosoma brucei brucei), sequence (O15648 whole entry, looked up): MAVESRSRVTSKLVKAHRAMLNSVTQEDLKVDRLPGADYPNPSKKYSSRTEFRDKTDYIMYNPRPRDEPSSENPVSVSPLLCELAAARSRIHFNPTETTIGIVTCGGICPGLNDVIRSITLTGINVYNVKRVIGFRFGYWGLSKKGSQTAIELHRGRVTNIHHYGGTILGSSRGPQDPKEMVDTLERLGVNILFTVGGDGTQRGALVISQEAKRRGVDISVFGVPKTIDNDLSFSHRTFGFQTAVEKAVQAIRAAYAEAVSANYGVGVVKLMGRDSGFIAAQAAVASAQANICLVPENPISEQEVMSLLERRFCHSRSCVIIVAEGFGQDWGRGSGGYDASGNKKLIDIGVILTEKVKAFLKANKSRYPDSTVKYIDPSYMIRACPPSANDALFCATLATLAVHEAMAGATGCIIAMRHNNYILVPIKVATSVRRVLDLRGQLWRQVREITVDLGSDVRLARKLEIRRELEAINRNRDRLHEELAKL
Procedure, shortened: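 Steps: substrate mix (0.5 mM F6P, 0.1 mM ATP, MgCl2, TEA pH 8.0); compound; 1.25 nM T. brucei PFK; 45 min RT; ATP depletion 10 min; ADP-to-ATP detection 10 min; luminescence read; curve fitting and classification.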

[11] = molecular target: Thioredoxin reductase 1, cytoplasmic (Rattus norvegicus) (UniProt O89049); assay: qHTS Assay for Substrates of Mammalian Selenoprotein Thioredoxin Reductase 1 (TrxR1) (AID 488772);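 note: NADPH fluorescence in the first read after selenite addition and not the 8 min delta; series mostly up to about 57 µM; a drop in NADPH fluorescence below the no-compound background marks a TrxR1 substrate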
Thioredoxin reductase 1, cytoplasmic (Rattus norvegicus), sequence (O89049 whole entry, looked up): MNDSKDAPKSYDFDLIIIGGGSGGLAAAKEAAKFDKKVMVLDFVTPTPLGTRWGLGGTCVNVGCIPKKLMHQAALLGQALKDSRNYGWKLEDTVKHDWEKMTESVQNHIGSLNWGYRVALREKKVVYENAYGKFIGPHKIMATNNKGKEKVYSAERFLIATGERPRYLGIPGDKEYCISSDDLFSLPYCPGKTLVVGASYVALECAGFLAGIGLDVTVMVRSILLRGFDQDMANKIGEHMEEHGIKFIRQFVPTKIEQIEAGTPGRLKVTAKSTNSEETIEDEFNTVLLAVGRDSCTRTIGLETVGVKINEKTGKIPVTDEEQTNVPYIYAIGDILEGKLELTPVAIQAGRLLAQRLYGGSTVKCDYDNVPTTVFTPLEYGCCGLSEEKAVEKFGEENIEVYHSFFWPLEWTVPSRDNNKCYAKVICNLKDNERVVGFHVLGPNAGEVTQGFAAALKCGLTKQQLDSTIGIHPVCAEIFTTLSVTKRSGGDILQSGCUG
Procedure, shortened: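 Quantitative HTS in Tris-HCl buffer at pH 7.5 with EDTA and Tween-20, using rat TrxR1, 400 uM NADPH and 400 uM selenite (final). A fall in initial NADPH fluorescence relative to background marked substrate behaviour.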

[12] = molecular target: Thioredoxin reductase 1, cytoplasmic (Rattus norvegicus) (UniProt O89049); assay: qHTS Assay for Inhibitors of Mammalian Selenoprotein Thioredoxin Reductase 1 (TrxR1) (AID 488773); conditions: Potency: inhibition; note: nearly all actives have a fitted effect of over 40% in size; note: potency is the fitted concentration of half-maximal effect
Procedure, shortened: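 Steps: enzyme (90 nM) plus NADPH (400 uM final), 5 min at ~22 deg C; compound added, 15 min; selenite (400 uM final) added; fluorescence followed for 8 min. Concentration-response curves derived from the normalized delta values.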

[13] = molecular target: Flap endonuclease 1 (Homo sapiens) (UniProt P39748); assay: qHTS Validation Assay for the Inhibitors of Human Flap endonuclease 1 (FEN1) (AID 488816)
Flap endonuclease 1 (Homo sapiens), sequence (P39748 whole entry, looked up): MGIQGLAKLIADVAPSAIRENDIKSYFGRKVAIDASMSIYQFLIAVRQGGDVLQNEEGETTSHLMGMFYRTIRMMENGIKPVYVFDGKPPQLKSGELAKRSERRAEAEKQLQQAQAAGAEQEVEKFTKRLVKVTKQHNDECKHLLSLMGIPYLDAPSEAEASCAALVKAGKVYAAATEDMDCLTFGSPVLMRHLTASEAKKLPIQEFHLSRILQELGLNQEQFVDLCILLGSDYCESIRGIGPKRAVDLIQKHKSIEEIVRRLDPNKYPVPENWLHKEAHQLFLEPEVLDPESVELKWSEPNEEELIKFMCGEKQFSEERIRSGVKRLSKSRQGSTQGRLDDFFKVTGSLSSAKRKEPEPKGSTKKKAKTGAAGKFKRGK
Procedure, shortened: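 Human FEN1 (10 nM) preincubated 15 min at room temperature with compounds, then flap DNA substrate added at 50 nM final. Fluorescence read at 0 and 15 min; concentration-response fitted with four-parameter Hill equation.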

[14] = Cytometric Cell-Based qHTS for Inhibitors of the mTORC1 Signaling Pathway in MEF (Tsc2-/-, p53-/-) Cells (AID 2660);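 note: percent of cells above a phospho-rpS6 to PI ratio cutoff in each well; series mostly up to about 38 µM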
Procedure, shortened: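 Immunofluorescence qHTS of rpS6 Ser235/236 phosphorylation: MEFs (Tsc2-/-, p53-/-) treated 24 h, 37 C, in DMEM + 10% FBS. Alexa-488 signal normalized to PI count, referenced to rapamycin (7.5 nM) and DMSO; PI cell number recorded for viability.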

[15] = Quantitative high throughput screen for delayed death inhibitors of the malarial parasite plastid, 96 hour incubation (AID 488745); note: series mostly up to about 29 µM; nearly all actives have a fitted effect of over 70% in size
Procedure, shortened: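 Luciferase-expressing P. falciparum in erythrocytes (2% hematocrit, 0.1% parasitemia) incubated with compound for 96 h at 37 C, 5% CO2, in RPMI 1640 with 0.5% Albumax. Growth inhibition read as decreased luminescence.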

[16] = Quantitative high throughput screen for delayed death inhibitors of the malarial parasite plastid, 48 hour incubation (AID 488752); note: nearly all actives have a fitted effect of over 65% in size
Procedure, shortened: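 Erythrocytes infected with firefly luciferase-expressing P. falciparum (2% hematocrit, 0.1% parasitemia) cultured with compound for 48 h at 37 C, 5% CO2, in RPMI 1640/0.5% Albumax. Growth inhibition read as loss of luminescence.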

[17] = molecular target: RecQ-like DNA helicase BLM (Homo sapiens) (UniProt P54132); assay: qHTS Validation Assay for Inhibitors of Bloom's syndrome helicase (BLM) (AID 2364)
RecQ-like DNA helicase BLM (Homo sapiens), sequence (P54132 whole entry, looked up): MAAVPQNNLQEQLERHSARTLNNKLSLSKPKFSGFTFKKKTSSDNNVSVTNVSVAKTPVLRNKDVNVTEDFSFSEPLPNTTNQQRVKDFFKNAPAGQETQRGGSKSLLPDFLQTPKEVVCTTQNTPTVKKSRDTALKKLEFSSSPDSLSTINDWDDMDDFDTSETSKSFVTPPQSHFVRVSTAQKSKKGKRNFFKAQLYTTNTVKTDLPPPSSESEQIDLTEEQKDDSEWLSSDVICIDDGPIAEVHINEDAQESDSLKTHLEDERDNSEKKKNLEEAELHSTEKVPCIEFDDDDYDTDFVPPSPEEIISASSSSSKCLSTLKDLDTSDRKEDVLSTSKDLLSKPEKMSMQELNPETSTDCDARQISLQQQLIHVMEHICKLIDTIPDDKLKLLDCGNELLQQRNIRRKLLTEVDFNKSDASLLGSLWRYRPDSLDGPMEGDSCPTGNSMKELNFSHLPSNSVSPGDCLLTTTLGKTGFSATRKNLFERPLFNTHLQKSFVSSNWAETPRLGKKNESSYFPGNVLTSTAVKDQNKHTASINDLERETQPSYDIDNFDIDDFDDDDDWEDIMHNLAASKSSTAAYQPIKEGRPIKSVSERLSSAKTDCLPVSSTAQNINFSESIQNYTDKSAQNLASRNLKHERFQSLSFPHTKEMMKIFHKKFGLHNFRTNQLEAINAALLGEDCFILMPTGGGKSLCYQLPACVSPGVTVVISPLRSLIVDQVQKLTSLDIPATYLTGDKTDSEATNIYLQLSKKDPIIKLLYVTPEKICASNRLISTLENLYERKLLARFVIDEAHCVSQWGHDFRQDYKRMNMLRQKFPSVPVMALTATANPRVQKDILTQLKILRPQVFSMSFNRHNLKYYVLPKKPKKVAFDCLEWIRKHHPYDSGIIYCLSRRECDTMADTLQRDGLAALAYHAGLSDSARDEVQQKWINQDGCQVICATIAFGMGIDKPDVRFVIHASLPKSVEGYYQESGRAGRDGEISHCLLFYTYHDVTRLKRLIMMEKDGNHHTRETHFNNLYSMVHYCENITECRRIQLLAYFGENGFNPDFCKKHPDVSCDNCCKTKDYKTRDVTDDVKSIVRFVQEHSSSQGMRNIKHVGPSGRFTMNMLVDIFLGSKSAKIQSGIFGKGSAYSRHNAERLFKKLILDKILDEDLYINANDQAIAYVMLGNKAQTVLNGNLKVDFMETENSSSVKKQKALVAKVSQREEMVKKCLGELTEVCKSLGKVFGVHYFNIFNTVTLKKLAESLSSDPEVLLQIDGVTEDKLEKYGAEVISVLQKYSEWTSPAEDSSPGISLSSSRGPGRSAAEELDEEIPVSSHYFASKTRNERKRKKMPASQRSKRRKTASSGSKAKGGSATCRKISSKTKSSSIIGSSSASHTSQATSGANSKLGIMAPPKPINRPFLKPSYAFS
Procedure, shortened: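 50 nM BLM preincubated 15 min at room temperature with compound in pH 8.0 Tris buffer containing 2.5 ug/ml poly(dI-dC); started with 200 nM TAMRA/BHQ-2 forked duplex and 2 mM ATP (final). Unwinding read as TAMRA fluorescence increase, two reads 2 h apart.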

[18] = molecular target: Ubiquitin carboxyl-terminal hydrolase 2 (Homo sapiens) (UniProt O75604); assay: qHTS Validation Assay for Inhibitors of Ubiquitin-specific Protease USP2a Using CHOP2 as the Reporter (AID 463106)
Ubiquitin carboxyl-terminal hydrolase 2 (Homo sapiens), sequence (O75604 whole entry, looked up): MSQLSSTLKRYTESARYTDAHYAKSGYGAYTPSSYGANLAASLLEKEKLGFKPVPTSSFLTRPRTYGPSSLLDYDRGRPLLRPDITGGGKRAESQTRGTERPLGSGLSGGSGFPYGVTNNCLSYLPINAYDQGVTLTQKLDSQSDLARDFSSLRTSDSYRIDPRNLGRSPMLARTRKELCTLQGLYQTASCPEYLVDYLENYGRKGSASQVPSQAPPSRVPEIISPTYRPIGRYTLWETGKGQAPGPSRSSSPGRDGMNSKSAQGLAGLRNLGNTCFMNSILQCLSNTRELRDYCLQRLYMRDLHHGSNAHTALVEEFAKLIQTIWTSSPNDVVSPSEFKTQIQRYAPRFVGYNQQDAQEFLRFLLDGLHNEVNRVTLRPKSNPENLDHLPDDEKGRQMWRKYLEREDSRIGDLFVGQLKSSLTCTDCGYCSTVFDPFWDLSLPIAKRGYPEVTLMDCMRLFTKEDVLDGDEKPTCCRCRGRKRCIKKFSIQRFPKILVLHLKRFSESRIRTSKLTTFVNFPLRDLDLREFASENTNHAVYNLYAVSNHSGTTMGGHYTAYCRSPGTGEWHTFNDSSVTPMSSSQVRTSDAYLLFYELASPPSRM
Procedure, shortened: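 USP2 core (10 nM final) was preincubated with compound 30 min at RT in pH 8.0 Tris/CaCl2/beta-ME/CHAPS buffer. Ub-CHOP2 and reporter substrate (25 nM final each) were then added, with fluorescence (Ex 485/Em 531) read after 60 min. Data were normalized to NEM full inhibition and fitted to concentration-response curves.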

[19] = molecular target: ATP-dependent DNA helicase Q1 (Homo sapiens) (UniProt P46063); assay: qHTS Validation Assay for Inhibitors of RecQ-Like Dna Helicase 1 (RECQ1) (AID 2353)
ATP-dependent DNA helicase Q1 (Homo sapiens), sequence (P46063 whole entry, looked up): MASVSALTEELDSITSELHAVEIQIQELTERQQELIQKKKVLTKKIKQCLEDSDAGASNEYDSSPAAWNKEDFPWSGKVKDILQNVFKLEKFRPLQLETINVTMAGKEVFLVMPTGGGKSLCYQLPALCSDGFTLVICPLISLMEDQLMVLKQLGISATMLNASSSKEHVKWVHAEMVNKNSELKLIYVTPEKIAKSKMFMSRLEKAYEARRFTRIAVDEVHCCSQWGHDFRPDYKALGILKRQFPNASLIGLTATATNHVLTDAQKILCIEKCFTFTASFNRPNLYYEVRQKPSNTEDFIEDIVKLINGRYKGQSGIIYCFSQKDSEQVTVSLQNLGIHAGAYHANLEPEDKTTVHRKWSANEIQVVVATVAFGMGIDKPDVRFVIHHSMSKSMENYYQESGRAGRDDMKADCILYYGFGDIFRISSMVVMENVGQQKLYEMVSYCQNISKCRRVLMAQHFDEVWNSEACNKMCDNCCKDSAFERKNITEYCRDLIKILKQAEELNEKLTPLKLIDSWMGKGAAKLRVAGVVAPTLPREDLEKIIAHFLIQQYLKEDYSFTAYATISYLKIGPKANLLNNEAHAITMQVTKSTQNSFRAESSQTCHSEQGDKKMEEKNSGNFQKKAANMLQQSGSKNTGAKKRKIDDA
Procedure, shortened: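 50 nM RECQ1T1 preincubated 15 min with compound in Tris pH 8.0 buffer with MgCl2, DTT, Tween-20 and 2.5 ug/ml poly(dI-dC); started with 200 nM TAMRA/BHQ-2 forked duplex and 2 mM ATP. Unwinding read as fluorescence (525/598 nm), two reads 2 h apart.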

Measured: Potency

CCCN1C[C@H](CSC)C[C@@H]2c3cccc4[nH]cc(c34)C[C@H]21
inactive: [1] | [2] | [3] | [4] | [5] | [6] | [7] | [8] | [9] | [10] | [11] | [12] | [13]

Cc1nc2c([nH]1)c(=O)n(C)c(=O)n2Cc1ccco1
inactive: [1] | [14] | [2] | [3] | [4] | [5] | [6] | [7] | [8] | [9] | [10] | [15] | [16] | [11] | [12] | [13]

C[C@H](CS)C(=O)N1CCC[C@H]1C(=O)O
inactive: [1] | [17] | [14] | [2] | [3] | [4] | [5] | [6] | [7] | [8] | [9] | [10] | [15] | [16]

CCCNC(C)C(=O)Nc1ccccc1C (centres undefined)
inactive: [1] | [17] | [14] | [2] | [3] | [4] | [5] | [18] | [6] | [7] | [8] | [9] | [15] | [12] | [13]

CC(=O)OC(C)C[N+](C)(C)C (centres undefined)
inactive: [1] | [14] | [2] | [3] | [5] | [6] | [7] | [8] | [9] | [15] | [16] | [11] | [12] | [13]

O=C1NCN(c2ccccc2)C12CCN(CCCC(c1ccc(F)cc1)c1ccc(F)cc1)CC2
inactive: [1] | [19] | [18] | [6] | [7] | [9] | [12] | [13]

CN1CCN(CC(=O)N2c3ccccc3C(=O)Nc3cccnc32)CC1
inactive: [1] | [17] | [14] | [2] | [3] | [6] | [7] | [8] | [9] | [15] | [16] | [11] | [12] | [13]

Cc1nc2sccn2c(=O)c1CCN1CCC(=C(c2ccc(F)cc2)c2ccc(F)cc2)CC1
inactive: [1] | [14] | [2] | [18] | [7] | [9] | [16] | [11] | [13]
active: [4] 11.7 µM

CCCCNc1ccc(C(=O)OCCN(C)C)cc1
inactive: [1] | [2] | [3] | [4] | [6] | [7] | [8] | [9] | [16] | [11] | [12] | [13]

CCc1c(C)[nH]c2c1C(=O)C(CN1CCOCC1)CC2 (centres undefined)
active: [12] 29.9 µM
inactive: [1] | [14] | [2] | [3] | [4] | [5] | [18] | [6] | [7] | [8] | [9] | [15] | [16] | [13]

Cc1scc2c1N(C(=O)CN1CCN(C)CC1)c1ccccc1NC2=O
inactive: [1] | [17] | [14] | [2] | [3] | [5] | [18] | [6] | [7] | [8] | [9] | [15] | [16] | [11]

CCn1ccnc1CC1COc2ccccc2O1 (centres undefined)
inactive: [1] | [17] | [14] | [2] | [3] | [5] | [6] | [7] | [8] | [9] | [15] | [16] | [11] | [12] | [13]

O=C(O)CN(CCN(CC(=O)O)CC(=O)O)CCN(CC(=O)O)CC(=O)O
inactive: [1] | [14] | [2] | [3] | [5] | [18] | [6] | [7] | [8] | [9] | [16] | [12] | [13]

CC(=O)Oc1cc(C(C)C)c(OCCN(C)C)cc1C
inactive: [1] | [19] | [2] | [3] | [5] | [6] | [7] | [8] | [9] | [15] | [16] | [12] | [13]

CN/C(=C\[N+](=O)[O-])NCCSCc1ccc(CN(C)C)o1
inactive: [1] | [14] | [2] | [3] | [5] | [18] | [6] | [7] | [8] | [9] | [15] | [16] | [11]

CN(C(=O)CCCOc1ccc2[nH]c(=O)ccc2c1)C1CCCCC1
inactive: [1] | [2] | [3] | [5] | [18] | [6] | [7] | [9] | [16] | [11] | [12] | [13]

CO[C@@]1(NC(=O)CSCC#N)C(=O)N2C(C(=O)O)=C(CSc3nnnn3C)CS[C@@H]21
inactive: [1] | [2] | [3] | [5] | [6] | [7] | [8] | [9] | [15] | [16] | [11] | [13]
active: [12] 21.2 µM
